Experimental data taken from PubChem BioAssay (NCI).
“And” between values parts separate entries of the source, which are not always exact repeats. Identical values can stand only once. The panel holds about 83,000 compounds, 20% with a hit somewhere; the sample as a whole holds those more often.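 In brief: 96-well plates, 48 h treatment, single concentration, percent growth endpoint.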 The source made the active and inactive calls. The calls were made as follows: active = growth percent below 10; inactive = the rest.

These compounds were tested on MDA-MB-468 breast (assay: NCI-60 one-dose screen, 48 h (100 = growth as untreated, 0 = no growth, -100 = all killed)). Conditions: 10 µM unless noted.

| Compound | growth |
| --- | --- |
| COC(=O)c1ccc2[nH]c(O)c(C(=Nc3ccc(N(C)C(=O)CN4CCN(C)CC4)cc3)c3cccc(OC)c3)c2c1 | 37.3% (inactive) |
| CN1CCN(Cc2ccc(NC(=O)c3cncc(C#Cc4cncn5ccnc45)c3)cc2C(F)(F)F)CC1 | 125% (inactive) |
| COC1C(O)CC(OC2CC(OC3CC(O[C@@H]4C(=O)c5c(cc6cc(OC7CC(OC8CC(O)C(O)C(C)O8)C(O)C(C)O7)c(C)c(O)c6c5O)CC4[C@H](OC)C(=O)O)OC(C)C3O)OC(C)C2O)OC1C (stereo not given in full) | 15.8% (inactive) |
| NN=C(c1ccc(Cl)cc1)c1ccc(Cl)cc1 | 111% (inactive) |
| Cc1ccc2nc(NC(=O)CSc3nc(-c4ccccc4)c(C#N)c4nnnn34)sc2c1 | 107% (inactive) |
| O=C(Nc1ccc(Br)cc1)C1=NCCCCN1 | 97.6% (inactive) |
| O=C1NCC2CCCC1C2 (stereo not given) | 105% (inactive) |
| Oc1cccnc1CN1CCOCC1 | 97.2% (inactive) and 102% (inactive) |
| Cc1ccc(-c2cc3c(cc2O)C2CCCCC2(N2CCOCC2)O3)cc1 (stereo not given) | 87.9% (inactive) |
| CC/C=C\C[C@H]1C/C=C2/C(=O)C(Cl)=C[C@@H]2C/C=C\CCCC(=O)O1 | -69.2% (active) |
| N#Cc1c(-c2ccccc2)nc2c(c(-c3ccccc3)nn2-c2ccccc2)c1-c1ccc(N2CCCCC2)cc1 | 93.7% (inactive) |
| CCC[S@@](=O)c1ccc2nc(NC(=O)OC)[nH]c2c1 | 68.5% (inactive) |
| O=C(O)c1c([N+](=O)[O-])cnc2ccccc12 | 112% (inactive) |
| CCN1C(=S)N(c2ccccc2)C2NC(=O)N(/N=C/C=C/c3ccccc3OC)C21 (stereo not given) | 79% (inactive) |
| O=C(/C=C/C12c3ccccc3C(c3ccccc31)C1C(=O)NC(=O)C12)c1cccs1 (stereo not given) | 45.8% (inactive) |
| O=C1C[C@@H]2/C(=C(O)\C=C\c3ccccc3)C(=O)C=C[C@@H]2O1 | -76.9% (active) |
| O=C1/C(=C\c2ccc(Cl)cc2)CN(C(=S)Nc2ccccc2)C/C1=C\c1ccc(Cl)cc1 | -64.4% (active) |
| COc1ccc(-c2cc(/C=C/C(=O)c3ccc(N)cc3)[nH]n2)cc1OC | -1.28% (active) |
| CC1SC(c2cccc(Oc3ccccc3)c2)N(CCc2cccs2)C1=O (stereo not given) | -45.5% (active) |
| CCN1CCN(c2cc(-c3cn[nH]c3-c3cc(C)cc(OC)c3)nc(-c3cccnc3)n2)CC1 | 54.3% (inactive) |

| Compound | growth |
| --- | --- |
| COc1cc(C2C3=C(COC3=O)N(CCO)c3cc4c(cc32)CCC4)cc(OC)c1O (stereo not given) | -21.7% (active) |
| O=C1c2c(c3c4cccnc4[nH]c3c3ccc4ccccc4c23)C(=O)N1CCN1CCNCC1 | 87.1% (inactive) |
| O=C1C(Cl)=C(NCCN2CCOCC2)C(=O)c2ncccc21 | -74.1% (active) |
| COC(=O)c1nc(-c2ccc(C)cc2)oc1S(=O)(=O)c1ccc(Cl)cc1 | 101% (inactive) |
| CSc1nc(CC(C)C)c(C#N)c(=O)n1C | -2.71% (active) |
| CCOC(=O)c1cc(C)n(-c2ccc(C(=O)O)cc2)c1C | 65.5% (inactive) |
| CC(C)c1ccc(C(=O)OC2CCCC2)cc1 | 106% (inactive) |
| O=C1c2c(c3c4cc(O)ccc4oc3c3[nH]c4ccccc4c23)C(=O)N1O | -48.7% (active) |
| CCC1CCC(C)NC1 (stereo not given) | 92.4% (inactive) |
| C=C1C(=O)O[C@H]2[C@H]1CC/C(COC(=O)NCc1cccc(OC)c1)=C\CC[C@@]1(C)O[C@@H]21 | -13.2% (active) |
| COc1cccc(COc2ccc(/C=C3/C(=O)Nc4cc(Cl)ccc43)cc2)c1 | 85.1% (inactive) |
| COc1ccccc1N1CCN(C(=S)Nc2ccccc2)CC1 | 97% (inactive) |
| CN(C)c1ccc(/C=C/C=N/NC(=O)c2cc(O)c(O)c(O)c2)cc1 | 89.1% (inactive) |
| CC(=O)O[C@]1(C(C)=O)CC[C@H]2[C@@H]3C=C(Cl)C4=CC(=O)CC[C@]4(C)[C@H]3CC[C@@]21C | 105% (inactive) |
| O=S(=O)(NCCCNc1nccc(-c2c(-c3ccccc3)nc3occn23)n1)c1ccc(Cl)cc1 | 67.1% (inactive) |
| O=C(/C=C/C=C/c1ccc2c(c1)OCO2)N1CCCCC1 | 106% (inactive) and 105% (inactive) |
| [2H]C([2H])([2H])Oc1ccc(/C=C/C(=O)/C=C(O)/C=C/c2ccc(OC([2H])([2H])[2H])c(OC([2H])([2H])[2H])c2)cc1OC([2H])([2H])[2H] | 1.44% (active) |
| COc1cccc2c(N=NC(=O)c3ccc(S(N)(=O)=O)cc3)c(O)[nH]c12 | 101% (inactive) |
| CCN(CCNS(C)(=O)=O)c1ccc(N)c(C)c1 | 56.5% (inactive) and 69.7% (inactive) |
| Cc1cc(Br)c(N)c(Br)c1 | 98.3% (inactive) |
